Where “and” joins values, the source holds several entries; their conditions need not be identical. Identical values can stand only once. Over roughly 13,000 compounds, “IFI” has its median near 4; the highest 2% begin near 17. The entries come from a sample that favours the highest values as a whole.
Test: GSK_TCMDC: Inhibition Frequency Index (IFI). The number of non-kinase HTS assays where a compound showed > 50 % inhibition, expressed as a percentage of the number of such assays in which the compound was tested
Assay type: functional
In the case of CC(=O)C1(c2ccccc2)CCN(CCC(NC(=O)c2cc(C(F)(F)F)cc(C(F)(F)F)c2)c2ccc(Cl)c(Cl)c2)CC1 (stereo not given), the IFI was 1.45%.
In the case of CN(C(=O)OCc1ccccc1)C1CCC(CCN2CCC3(CC2)C(=O)NCN3c2cccc(C(F)(F)F)c2)(c2ccccc2)CC1 (stereo not given), the IFI was 8.63%.
O=C(c1cc(C(F)(F)F)cc(C(F)(F)F)c1)N1CCC(CCN2CCC3(CC2)C(=O)NCN3c2ccccc2)CC1Cc1ccc(Cl)c(Cl)c1 (stereo not given) showed an IFI of 20%.
Work on Cc1cc(NC(=O)[C@@H](Nc2ccc(C#N)c3ccccc23)C2CCCCC2)ccc1F yielded an IFI of 3.85%.
Work on c1ccc(C(OCCC2CCN(Cc3cccc4cccnc34)CC2)c2ccccc2)cc1 yielded an IFI of 3.1%.
For Cc1ccc(CC(C)NC[C@H](O)c2cccc(Cl)c2)cc1 (stereo not given in full), the IFI was 4.38% and 0.72%.
In the case of CC(Cc1ccc(Oc2ccc(Cl)cc2)cc1)NCC(O)c1cccc(Cl)c1 (stereo not given), the IFI was 7.3%.
CC(Cc1ccc(OC2CCCCC2)cc1)NCC(O)c1cccc(Cl)c1 (stereo not given) showed an IFI of 21.7%.
Compound CN1C2CCC1c1cc(NC(=O)c3cc(-c4ccc(Cl)cc4)cs3)ccc12 (stereo not given) has an IFI of 13.3%.
CC(Cc1ccc(OCCCCOc2ccccc2)cc1)NCCC1CCCN1C (stereo not given) showed an IFI of 32.5%.
Compound CC(Cc1ccc(Oc2ccccc2)cc1)NCC(O)c1cccc(C(F)(F)F)c1 (stereo not given) has an IFI of 4.96%.
COC(C(=O)OCCC1CCCN1C)(c1ccccc1)c1ccccc1 (stereo not given) gave an IFI of 2.19%.
For CC(Cc1ccc(OCc2ccccc2)cc1)NCC(O)c1cccc(Cl)c1 (stereo not given), the IFI was 15.6%.
Compound CCCCCOc1ccc(CC(C)NCC(O)c2cccc(Cl)c2)cc1 (stereo not given) has an IFI of 4.86%.
With CC(Cc1ccc(OCCOc2ccccc2)cc1)NCC(O)c1cccc(C(F)(F)F)c1 (stereo not given) the IFI was 2.9%.
For CC(Cc1ccc(OCCCCOc2ccccc2)cc1)NCCCN1CCOCC1 (stereo not given), the IFI was 30.1%.
Compound CC(Cc1ccc(OCCCCOc2ccccc2)cc1)NCCCn1ccnc1 (stereo not given) has an IFI of 32.6%.
Work on COC(C(=O)OCCC1CCCN1C)(c1ccccc1)C1CCCCC1 (stereo not given) yielded an IFI of 1.45%.
With CN1CC=C(c2c[nH]c3ccc(Sc4ccccc4)cc23)CC1 the IFI was 3.7%.
In the case of CCCCCCC(C)(C)c1cc(O)c2c3c(c(=O)oc2c1)CCN(Cc1ccccc1)C3, the IFI was 2.22%.
Compound COC(=O)c1ccc(CC(C)NCC(O)c2cccc(OCc3ccccc3)c2)cc1 (stereo not given) has an IFI of 5.76%.
Work on CC1CN=C(Nc2ncc(Cl)cc2Cl)N1 (stereo not given) yielded an IFI of 0.7%.
For CN(C)CCc1c[nH]c2ccc(C(=O)Nc3ccc(-c4ccncc4)cc3)cc12, the IFI was 5.19%.
COc1cccc(CN2CCC(CCOC(c3ccccc3)c3ccccc3)CC2)c1O gave an IFI of 3.1%.
CC(C)CNCc1ccc(-c2cccc(CN(C(=O)CCC3CCCC3)C3CCN(Cc4ccccc4)CC3)c2)cc1 showed an IFI of 9.29%.
For O=C(Nc1ccccc1C(F)(F)F)NC1CCC(CN2CCC(c3c[nH]c4ccccc34)CC2)CC1 (stereo not given), the IFI was 4.29% and 2.14%.
Compound O=C1c2ccccc2CCC1CCN1CC=C(c2c[nH]c3ccccc23)CC1 (stereo not given) has an IFI of 2.92%.
Compound O=C(Nc1cc(C(F)(F)F)cc(C(F)(F)F)c1)c1cc(Cl)ccc1O has an IFI of 33.3%.
O=C(c1cc(C(=O)NCc2ccc(Cl)cc2)c(=O)n(Cc2ccc(Cl)cc2)c1)c1cc(Cl)ccc1O showed an IFI of 0%.
With O=C(/C=C/c1ccccc1Cl)NC1CCC(CN2C3CCC2CC(c2c[nH]c4ccccc24)C3)CC1 (stereo not given) the IFI was 6.38%.
Work on CCCCCc1cc(O)c2c(c1)OC(C)(C)CC2C1=CCN(Cc2ccccc2)CC1 (stereo not given) yielded an IFI of 2.86%.
Work on Cc1csc(-c2ccc3[nH]cc(C4=CCN(C)CC4)c3c2)n1 yielded an IFI of 0%.
For CC[C@H]1CN2CC[C@H]1C[C@H]2[C@H](O)c1cc(N2CCCC(CO)C2)nc2ccc(OC)cc12 (stereo not given in full), the IFI was 0%.
In the case of O=C(NC1CCC(CN2CCC(c3c[nH]c4ccccc34)CC2)CC1)c1cc2cccc([N+](=O)[O-])c2[nH]1 (stereo not given), the IFI was 3.65%.
Work on CC(Cc1ccc(NC(=O)CCCc2ccccc2)cc1)NCCc1cccc(Cl)c1 (stereo not given) yielded an IFI of 4.29%.
Compound CC(Cc1ccc(NC(=O)CCNCc2ccccc2)cc1)NCCc1cccc(Cl)c1 (stereo not given) has an IFI of 32.4%.
CC(Cc1ccc(NC(=O)[C@H](C)NCCc2cccc(Cl)c2)cc1)NCCc1cccc(Cl)c1 (stereo not given in full) gave an IFI of 9.35%.
For O=C(/C=C/c1ccccc1Cl)NC1CCC(CN2CCC(c3c[nH]c4ccccc34)CC2)CC1 (stereo not given), the IFI was 5.04% and 6.94%.
Compound CC(=O)N(Cc1cccc(-c2cccc(CNCc3ccc4c(c3)OCO4)c2)c1)C1CCN(Cc2ccccc2)CC1 has an IFI of 4.51%.
Compound COc1ccc(N(c2nc(-c3cc(Cl)ccc3Cl)cs2)C2CCNCC2)cc1 has an IFI of 23.1%.
With Fc1ccc(N(c2nc(-c3cc(F)cc(C(F)(F)F)c3)cs2)C2CCNCC2)cc1 the IFI was 17.1%.
For COc1ccc(F)cc1-c1csc(N(c2ccc(F)cc2)C2CCNCC2)n1, the IFI was 14.4%.
In the case of CCOC(=O)c1c(CN2CCN(C)CC2)n(Cc2ccccc2)c2cc(Br)c(O)cc12, the IFI was 5.56%.
In the case of COc1ccc(C=CC(=O)NC2CCC(CN3CCC(c4c[nH]c5ccccc45)CC3)CC2)cc1 (stereo not given), the IFI was 7.19% and 5.04%.
O=C(C=Cc1ccc(F)c(Br)c1)N1CCC(CN2CCC(c3c[nH]c4ccccc34)CC2)CC1 gave an IFI of 6.62%.
With COc1ccc(C2CNCc3c2cc(OC)c(OC)c3Cl)cc1 (stereo not given) the IFI was 2.94%.
For O=C(NCc1ccccc1)c1nn(CCCN2CCC3(CC2)C(=O)NCN3c2ccccc2)cc1-c1ccc(Cl)c(Cl)c1, the IFI was 24.3%.
With COc1cc(NC(=O)c2nn(CCCN3CCC4(CC3)C(=O)NCN4c3ccccc3)cc2-c2ccc(Cl)c(Cl)c2)cc(OC)c1OC the IFI was 15.4%.
Compound O=C1NCN(c2ccc(O)cc2)C12CCN(CCCC(c1ccc(F)cc1)c1ccc(F)cc1)CC2 has an IFI of 4.32%.
O=C(NCc1ccc(S(=O)(=O)N2CCC(CN3CCC(c4c[nH]c5ccccc45)CC3)CC2)s1)c1ccccc1 showed an IFI of 6.85%.
O=C(C=Cc1ccc(Br)cc1)NC1CCC(CN2CCC(c3c[nH]c4ccccc34)CC2)CC1 (stereo not given) showed an IFI of 6.38%.
Compound O=C1Nc2cccc3c2C1(CCCCN1CC=C(c2c[nH]c4ncccc24)CC1)CCC3 (stereo not given) has an IFI of 4.41%.
N[C@@H](CCN1CCC(c2cccc(O)c2)CC1)Cc1ccc(F)c(F)c1 gave an IFI of 12.1%.
N#Cc1c(F)cc(N2CCC(NCC[C@H](N)Cc3ccc(F)c(F)c3)CC2)cc1F gave an IFI of 21.9%.
Compound CCC1(C)N=C(N)N=C(N)N1c1ccc(Cl)cc1 (stereo not given) has an IFI of 0%.
Compound COc1cccc(C(=O)C2CC2CN2CC=C(c3c(C)[nH]c4ccccc34)CC2)c1 (stereo not given) has an IFI of 3.74%.
C[C@H](Cc1ccc(OCCCCCCOc2ccccc2)cc1)NC[C@@H](O)c1cc(Br)no1 gave an IFI of 13.5%.
Compound C[C@H](Cc1ccc(OCCCCCCOc2ccccc2)cc1)NC[C@H](O)c1cccc(Cl)c1 has an IFI of 7.64%.
CNCCCCCCOc1ccc(CC(C)NCC(O)c2cccc(C(F)(F)F)c2)cc1 (stereo not given) gave an IFI of 7.8%.
Compound CC(Cc1ccc(OCCOc2ccccc2)cc1)NCC(O)c1cccc(Cl)c1 (stereo not given) has an IFI of 6.38%.
Compound CC(Cc1ccc(OCCCCOc2ccccc2)cc1)NCCCc1nc2ccccc2[nH]1 (stereo not given) has an IFI of 33.3%.
For CC(Cc1ccc(OCCCCOc2ccccc2)cc1)NCCc1ccccc1Cl (stereo not given), the IFI was 28%.
For CC(Cc1ccc(OCc2ccc(CCN(C)C)cc2)cc1)NCCc1cccc(Cl)c1 (stereo not given), the IFI was 5.84%.
For COc1cccc(CC(C)NCC(O)c2cccc(Cl)c2)c1 (stereo not given), the IFI was 1.44%.
With COc1cccc(CCNC(C)Cc2ccc(OCCCCOc3ccccc3)cc2)c1 (stereo not given) the IFI was 31%.
Work on Cn1nc(C(F)(F)F)cc1-c1ccc(C(=O)NC2CCC(CN3CCC(c4c[nH]c5ccccc45)CC3)CC2)s1 (stereo not given) yielded an IFI of 6.16%.
Compound O=C(Nc1ccc(Cl)c(Cl)c1)N1CCC(CN2CCC(c3c[nH]c4ccccc34)CC2)CC1 has an IFI of 4.23%.
For CC[C@H]1CN2CC[C@H]1C[C@H]2[C@H](O)c1cc(-c2ccccc2C)nc2ccc(OC)cc12, the IFI was 5.44%.
Compound CCCCCCCCNCC(O)c1ccc(Cl)c(Cl)c1 (stereo not given) has an IFI of 11.1%.
With CN(c1cc(NC(=O)c2cccs2)ccn1)C1CCN(Cc2ccccc2)CC1 the IFI was 2.78%.
In the case of CNCCN(C)C(=O)Oc1c(Br)c(C)nc(C)c1-c1ccc(Oc2ccc(OC(F)(F)F)cc2)cc1, the IFI was 12.4%.
With Cc1nc(C)c(-c2ccc(Oc3ccc(OC(F)(F)F)cc3)cc2)c(OC(=O)N(CCNC(C)C)C(C)C)c1Br the IFI was 18%.
With CNCCCN(C)C(=O)Oc1c(Br)c(C)nc(C)c1-c1ccc(Oc2ccc(OC(F)(F)F)cc2)cc1 the IFI was 7.41%.
For COc1cccc(O)c1CNCC(O)c1cccc(C(F)(F)F)c1 (stereo not given), the IFI was 0.78%.
For CC(=O)Nc1ccc2[nH]cc(C3CCN(CC4CCN(C(=O)/C=C/c5ccc(Cl)c(Cl)c5)CC4)CC3)c2c1, the IFI was 1.46%.
